Source: PubChem BioAssay AID624040 (The Scripps Research Institute Molecular Screening Center, 2012)
Values joined by “and” are separate entries in the source; they are usually repeats but may differ in a detail not shown here. Equal values may be shown once. Among all 360,000 compounds or so, about 2,100 (0.58%) were called active.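 How the source made its calls: active means inhibition above a per-plate cutoff, the mean of that plate's test compounds plus 3 SD (cut at about 27% in these data); inactive means the rest.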 The entries come from a sample that favours actives as a whole. Some compounds were tested as several samples or in several runs, with calls that do not always agree.

These compounds were tested against Muscarinic acetylcholine receptor M5 (Homo sapiens) (UniProt P08912) (assay: human M5 muscarinic receptor antagonists, primary screen, CHO cells, Fluo-8 calcium fluorescence (AID 624040;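 further: 0% = acetylcholine EC80 with DMSO and 100% = DMSO without agonist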)). Details: CHO-hM5 cells, ACh EC80, at 3 µM, stronger effect = higher value.
Muscarinic acetylcholine receptor M5 (Homo sapiens), sequence (P08912 whole entry, looked up): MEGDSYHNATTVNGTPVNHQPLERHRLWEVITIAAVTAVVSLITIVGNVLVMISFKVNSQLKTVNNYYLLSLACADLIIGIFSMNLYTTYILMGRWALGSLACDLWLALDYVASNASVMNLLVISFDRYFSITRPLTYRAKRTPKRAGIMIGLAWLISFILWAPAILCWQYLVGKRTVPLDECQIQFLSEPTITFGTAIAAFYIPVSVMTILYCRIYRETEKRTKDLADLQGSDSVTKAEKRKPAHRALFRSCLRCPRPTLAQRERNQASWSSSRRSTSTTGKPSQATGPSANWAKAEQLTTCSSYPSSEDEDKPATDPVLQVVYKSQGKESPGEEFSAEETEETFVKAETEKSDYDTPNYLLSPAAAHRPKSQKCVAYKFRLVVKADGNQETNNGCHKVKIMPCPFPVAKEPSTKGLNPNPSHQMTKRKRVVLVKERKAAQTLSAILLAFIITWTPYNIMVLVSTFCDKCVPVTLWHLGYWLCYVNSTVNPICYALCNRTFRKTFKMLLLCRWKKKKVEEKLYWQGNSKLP
For `COc1ccc(C(=O)Oc2ccc(-c3nnco3)cc2)cc1S(=O)(=O)N1CCOCC1`, the inhibition was 15.9% (inactive). In the case of `CC(C)CN(C(=O)CSc1ncnc2sccc12)C1CCS(=O)(=O)C1` (stereo unspecified), the inhibition is reported as 1.5% (inactive). In the case of `COc1cc(CNc2ncnc3c2ncn3[C@H]2CN(Cc3cccs3)C[C@@H](CO)O2)cc(OC)c1OC`, the inhibition is reported as 10.9% (inactive). For `O=C(COC(=O)c1cc(-c2cccs2)nn1-c1ccccc1)Nc1cc([N+](=O)[O-])ccc1Cl`, the inhibition was 1.74% (inactive). In the case of `CC(=O)N1CCC(N(C(=O)Nc2ccc(Cl)cc2)C(C)C)CC1`, the inhibition is reported as 12.4% (inactive). For `O=C(NCCN1CCN(C(=O)c2cccc([N+](=O)[O-])c2)CC1)C(=O)NCc1ccc(Cl)cc1`, the inhibition was 10.1% (inactive). With `CCC(C(=O)OCCN(CC)CC)c1ccccc1` (stereo unspecified) the inhibition was 67.6% (active). `O=S(=O)(Nc1ccc(OC(F)(F)F)cc1)c1cccc2nonc12` was tested, and the inhibition was 3.29% (inactive). With `COC(CCN(C)C)(c1ccccc1)c1ccccc1` the inhibition was 11.5% (inactive). For `CCc1ccc(-c2cc(C)no2)cc1S(=O)(=O)NCCc1ccc(S(N)(=O)=O)cc1`, the inhibition was -7.03% (inactive). In the case of `CCN(CC)S(=O)(=O)c1ccc(N(C)Cc2cccc(OC)c2OC)nc1`, the inhibition is reported as 22.7% (inactive). For `CC(C[N+](C)(C)C)OC(N)=O` (stereo unspecified), the inhibition was 74.8% (active). With `O=C(Nc1ccc(OC(F)(F)F)cc1)c1ccc2c(c1)no[n+]2[O-]` the inhibition was 28.2% (active). In the case of `C[C@@H]1CC[C@@]2(OC1)O[C@H]1C[C@H]3[C@@H]4CC=C5C[C@@H](O)[C@H](O)C[C@]5(C)C4CC[C@]3(C)[C@H]1[C@@H]2C` (stereo partly specified), the inhibition is reported as -3.19% (inactive). For `O=C(Nc1cccc(Cl)c1)Nc1ccccc1NS(=O)(=O)c1cccs1`, the inhibition was 30.1% (active). `Cc1cc(Br)ccc1NC(=O)c1cnc(N2CCN(c3ccccn3)CC2)c2ccccc12` was tested, and the inhibition was 27.7% (active). `CCOc1ccc(NC(=O)CSc2nc3ccccc3c(=O)n2Cc2cccs2)cc1` was tested, and the inhibition was 8.62% (inactive). With `O=C(Cc1ccc(S(=O)(=O)N2CCOCC2)s1)N1CCN(c2ccc(C(F)(F)F)cc2[N+](=O)[O-])CC1` the inhibition was 17.4% (inactive). `CCOC(=O)CCP(=O)(O)C(O)(c1ccccc1)c1ccccc1` was tested, and the inhibition was -4.02% (inactive). In the case of `CC(C)c1ccc(C=NNc2ccc([N+](=O)[O-])cn2)cc1`, the inhibition is reported as 27.5% (active). `COc1ccc2[nH]c(=O)c(CN(Cc3cccnc3)S(=O)(=O)c3ccccc3F)cc2c1` was tested, and the inhibition was 27.3% (active). For `CCCc1cc(=O)[nH]c2nnc(SCC(=O)Nc3nnc(SCC)s3)n12`, the inhibition was 6.93% (inactive). `O=C(Nc1ccc(S(=O)(=O)NCC2CCCO2)cc1)c1ccc(F)cc1` (stereo unspecified) was tested, and the inhibition was 1.2% (inactive). For `Cc1ccc(C23CC4CC(CC(C(=O)NCC(=O)O)(C4)C2)C3)cc1`, the inhibition was 6.84% (inactive). In the case of `O=C(c1ccccc1)C(O)(CN1CCCCC1)c1ccccc1` (stereo unspecified), the inhibition is reported as 8.34% (inactive). For `O=C(CCc1nnc2ccc(NCc3ccccc3Cl)nn12)NCC1CCN(C2CCCC2)C1` (stereo unspecified), the inhibition was 1.64% (inactive). In the case of `CO/N=C(\C(=O)N[C@@H]1C(=O)N2C(C(=O)O)=C(COC(C)=O)CS[C@H]12)c1csc(N)n1` (stereo in doubt), the inhibition is reported as 0.17% (inactive) and 51.3% (active) and 30.6% (active). In the case of `CC1C(=O)NC(=O)C1c1ccccc1` (stereo unspecified), the inhibition is reported as 5.64% (inactive). `N#CCCN(C(=S)Nc1ccc(Cl)c(Cl)c1)C1CCCCC1` was tested, and the inhibition was 24.6% (inactive). In the case of `COc1cc(NC(=O)c2ccccc2NS(=O)(=O)c2ccc(Cl)s2)cc(OC)c1`, the inhibition is reported as 14.3% (inactive). With `CC(C)(C)N(CC#CCC(O)(c1ccccc1)C1CCCC1)CCO` (stereo unspecified) the inhibition was 8.39% (inactive). `O=C(CSc1nn(-c2ccc(F)cc2)c(=S)s1)NC1CCS(=O)(=O)C1` (stereo unspecified) was tested, and the inhibition was 2.55% (inactive). In the case of `O=C(NCC1(N2CCCCC2)CCCCC1)c1ccc(NS(=O)(=O)c2ccc(F)cc2)cc1`, the inhibition is reported as 6.39% (inactive). `Cc1ccc(C(=O)N2CC(=O)Nc3ccc(F)cc3C2c2ccc(F)cc2)cc1` (stereo unspecified) was tested, and the inhibition was 11.2% (inactive). For `O=C(NCc1ccco1)C(c1ccncc1)N(C(=O)Cn1nnc2ccccc21)c1ccccc1` (stereo unspecified), the inhibition was 9.94% (inactive). With `CN1CCC(=NNC(=O)c2ccc(N(Cc3ccc(Cl)cc3)S(C)(=O)=O)cc2)CC1` the inhibition was -3.74% (inactive). In the case of `CC(C)C(=O)Nc1ccc2c3c(cccc13)CC2`, the inhibition is reported as -8.88% (inactive). In the case of `O=C(OCc1nnc(-c2ccccc2)o1)c1cc(=O)[nH]c2ccccc12`, the inhibition is reported as 6.31% (inactive). `COc1cc(C(CCN2CCN(c3ccccc3)CC2)c2c(OC)cc(OC)c3ccc(=O)oc23)cc(OC)c1OC` (stereo unspecified) was tested, and the inhibition was 17% (inactive). In the case of `CCCCN(CCCC)CCNC(=O)CN1C(=O)COc2ccc(S(=O)(=O)N3CCOCC3)cc21`, the inhibition is reported as -0.51% (inactive). For `Cc1cc(C)c(S(=O)(=O)N2CCCC2CNC(=O)c2ccc3c(c2)OCO3)c(C)c1` (stereo unspecified), the inhibition was 10.3% (inactive). In the case of `Nc1nnc(SCC(=O)NC2CCCc3ccccc32)s1` (stereo unspecified), the inhibition is reported as 2.63% (inactive). With `Cc1ccc(NC(=O)c2sccc2C)cc1[N+](=O)[O-]` the inhibition was 10.3% (inactive). With `CCOc1ccc(C(=O)NCC(=O)N2CCCCCCC2)cc1OCC` the inhibition was 1.82% (inactive). `Cc1ccc(CNC(=O)CCNS(=O)(=O)c2ccc(Br)s2)cc1` was tested, and the inhibition was -7.85% (inactive). In the case of `COC(C[C@H](O)CC(=O)COCc1ccccc1)OC`, the inhibition is reported as 2.21% (inactive).
